Data taken from PMC7862700, “An all-to-all approach to the identification of sequence-specific readers for epigenetic DNA modifications on cytosine”.

Target: T1, ETV7 (Homo sapiens, UniProt Q9Y603 1-341)
T1 sequence: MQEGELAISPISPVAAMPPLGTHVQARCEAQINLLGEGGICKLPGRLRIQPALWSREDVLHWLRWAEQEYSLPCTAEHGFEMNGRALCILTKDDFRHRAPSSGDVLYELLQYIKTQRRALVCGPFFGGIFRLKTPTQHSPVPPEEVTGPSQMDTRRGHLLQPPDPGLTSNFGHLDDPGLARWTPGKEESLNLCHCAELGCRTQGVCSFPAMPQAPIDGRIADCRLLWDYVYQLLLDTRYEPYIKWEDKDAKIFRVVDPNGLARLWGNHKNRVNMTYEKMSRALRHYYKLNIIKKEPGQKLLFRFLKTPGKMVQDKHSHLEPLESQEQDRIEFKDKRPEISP
Experiment: DAPPL (digital affinity profiling via proximity ligation, sequencing); 10 mM Tris-HCl pH 7.5, 50 mM NaCl, 1 mM DTT, 4% glycerol, room temperature, 30 min; GST-TFs on glutathione beads, 16-mer random dsDNA library, 0.1% formaldehyde crosslink after washing; high values mean tight binding
Conditions: protein: recombinant; tags: N-terminal GST; dsDNA, one strand shown
Outline: (§1)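 The binding signal reported is, for every hexamer, its read frequency for a factor over its read frequency for the tag-only sample. Reads came from pools of yeast-expressed, GST-fused human transcription factors on glutathione beads, barcoded with DNA and mixed with that sample, which were incubated with 200 nmole of a random double-stranded 16-mer DNA library in Tris/NaCl/DTT/glycerol buffer at room temperature for 30 min. After washing, the pools were crosslinked with 0.1% formaldehyde, proximity-ligated with BsaI/T4 ligase for 1 h at 37 °C, PCR-amplified and sequenced on an Illumina NextSeq500.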

Row | Sequence | binding signal
1 | ATTGCC | 1.22 fold enrichment (6-mer frequency, TF over GST control)
2 | ACGCCC | 1.03 fold enrichment (6-mer frequency, TF over GST control)
3 | CACTCC | 1.24 fold enrichment (6-mer frequency, TF over GST control)
4 | AAAAAA | 1.31 fold enrichment (6-mer frequency, TF over GST control)
5 | CAGGAA | 1.52 fold enrichment (6-mer frequency, TF over GST control)
6 | GCCCGC | 1.13 fold enrichment (6-mer frequency, TF over GST control)
7 | TACGTC | 1.27 fold enrichment (6-mer frequency, TF over GST control)
8 | TAATCC | 1.28 fold enrichment (6-mer frequency, TF over GST control)
9 | GCGGAA | 1.26 fold enrichment (6-mer frequency, TF over GST control)
10 | TGATGT | 1.18 fold enrichment (6-mer frequency, TF over GST control)
11 | CCGACA | 1.13 fold enrichment (6-mer frequency, TF over GST control)
12 | CGGAAG | 2.8 fold enrichment (6-mer frequency, TF over GST control)
13 | TTTAAT | 1.46 fold enrichment (6-mer frequency, TF over GST control)
14 | GGAACA | 1.03 fold enrichment (6-mer frequency, TF over GST control)
15 | TGATAT | 1.03 fold enrichment (6-mer frequency, TF over GST control)
16 | CTTGTC | 1.25 fold enrichment (6-mer frequency, TF over GST control)
17 | ATACGC | 1.06 fold enrichment (6-mer frequency, TF over GST control)
18 | TGACGA | 1.11 fold enrichment (6-mer frequency, TF over GST control)
19 | CCGCAA | 1.32 fold enrichment (6-mer frequency, TF over GST control)
20 | ACCCCC | 1.08 fold enrichment (6-mer frequency, TF over GST control)
21 | TCAAAT | 1.14 fold enrichment (6-mer frequency, TF over GST control)
22 | GATTTG | 1.15 fold enrichment (6-mer frequency, TF over GST control)
23 | CGTCAC | 1.13 fold enrichment (6-mer frequency, TF over GST control)
24 | TTCGAG | 1.18 fold enrichment (6-mer frequency, TF over GST control)
25 | GGTTTC | 1.38 fold enrichment (6-mer frequency, TF over GST control)
26 | ACTGCG | 1.21 fold enrichment (6-mer frequency, TF over GST control)
27 | ACTGAC | 1.26 fold enrichment (6-mer frequency, TF over GST control)
28 | AAGTTG | 1.26 fold enrichment (6-mer frequency, TF over GST control)
29 | CGCACT | 1.27 fold enrichment (6-mer frequency, TF over GST control)
30 | ACATCG | 1.07 fold enrichment (6-mer frequency, TF over GST control)

Target: T2, ELF5 (Homo sapiens, UniProt Q9UKW6-2 1-255)
T2 sequence: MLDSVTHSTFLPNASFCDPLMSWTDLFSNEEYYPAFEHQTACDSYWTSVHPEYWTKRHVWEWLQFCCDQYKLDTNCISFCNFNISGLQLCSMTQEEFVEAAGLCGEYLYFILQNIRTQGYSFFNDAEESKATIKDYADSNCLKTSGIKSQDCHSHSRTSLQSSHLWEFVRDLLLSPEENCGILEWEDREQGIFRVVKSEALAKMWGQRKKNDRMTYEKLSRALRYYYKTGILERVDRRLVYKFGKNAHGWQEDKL
Experiment: as above
Conditions: protein: recombinant; tags: N-terminal GST; dsDNA, one strand shown
Outline: as §1

Row | Sequence | binding signal
31 | GTCACA | 1.06 fold enrichment (6-mer frequency, TF over GST control)
32 | ATGGGT | 1.34 fold enrichment (6-mer frequency, TF over GST control)
33 | GTTTGA | 1.17 fold enrichment (6-mer frequency, TF over GST control)
34 | ATTGGG | 1.11 fold enrichment (6-mer frequency, TF over GST control)
35 | CGTCCC | 1.31 fold enrichment (6-mer frequency, TF over GST control)
36 | GCTCTG | 1.02 fold enrichment (6-mer frequency, TF over GST control)
37 | TTCCCT | 2.49 fold enrichment (6-mer frequency, TF over GST control)
38 | CCGGCC | 1.22 fold enrichment (6-mer frequency, TF over GST control)
39 | TTCTTG | 1.39 fold enrichment (6-mer frequency, TF over GST control)
40 | TGTTTG | 1.29 fold enrichment (6-mer frequency, TF over GST control)
41 | ATTGCC | 1.22 fold enrichment (6-mer frequency, TF over GST control)
42 | ACGCCC | 1.05 fold enrichment (6-mer frequency, TF over GST control)
43 | CACTCC | 1.18 fold enrichment (6-mer frequency, TF over GST control)
44 | AAAAAA | 1.29 fold enrichment (6-mer frequency, TF over GST control)
45 | CAGGAA | 2.12 fold enrichment (6-mer frequency, TF over GST control)
46 | GCCCGC | 1.1 fold enrichment (6-mer frequency, TF over GST control)
47 | TACGTC | 1.23 fold enrichment (6-mer frequency, TF over GST control)
48 | TAATCC | 1.19 fold enrichment (6-mer frequency, TF over GST control)
49 | GCGGAA | 1.67 fold enrichment (6-mer frequency, TF over GST control)
50 | TGATGT | 1.23 fold enrichment (6-mer frequency, TF over GST control)
